A short description of assay [1]: qHTS assay to identify small molecule agonists of the vitamin D receptor (VDR) signaling pathway - cell viability counter screen (AID 743224). Also: nearly all actives have a fitted effect of over 50% in size. Also: potency is read from the fitted curve at half-maximal effect. In outline:
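In parallel with the bla FRET readout, cytotoxicity toward VDR-bla cells after 16 h compound exposure was assessed by CellTiter-Glo, with luminescence recorded after a 30 min room-temperature incubation.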

Assay [2] in a line: qHTS assay to identify small molecule antagonists of the vitamin D receptor (VDR) signaling pathway - cell viability counter screen (AID 743225). Also: nearly all actives have a fitted effect of over 50% in size. Also: potency is read from the fitted curve at half-maximal effect. In outline:
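Viability counter screen run in the same wells as the beta-lactamase reporter assay: HEK 293T VDR-UAS-bla cells, 16 h compound exposure at 37C with 3 nM (final) 1-alpha,25-dihydroxyvitamin D3. CellTiter-Glo luminescence, 30 min, room temperature.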
On the technique in general: In qHTS, concentration-response curves come from the screen itself.

Assay [3] in a line: qHTS assay to identify small molecule agonists of the NFkB signaling pathway - cell viability counter screen (AID 1159515; calls by dose curve; also: nearly all actives have a fitted effect of over 55% in size; also: potency is read from the fitted curve at half-maximal effect). In outline: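 Plate 2,000 NFkB-bla ME-180 cells/well; incubate overnight. Add compounds, 5 hr at 37 C. Add FRET substrate, 1.5 hr RT. Add CellTiter-Glo, 30 min RT; read luminescence.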
A short description of assay [4]: qHTS assay to identify small molecule agonists of the endoplasmic reticulum stress response signaling pathway - cell viability counter screen (AID 1159517; calls by dose curve; also: nearly all actives have a fitted effect of over 50% in size; also: potency is read from the fitted curve at half-maximal effect). Put shortly:
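Cytotoxicity of test compounds toward ESRE-bla HeLa cells was assessed after 5 hr exposure. The luminescent CellTiter-Glo signal was measured 30 min after reagent addition.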

Assay [5] is described as follows: qHTS assay to identify small molecule antagonists of the retinoid-related orphan receptor gamma (ROR-gamma) signaling pathway - cell viability counter screen (AID 1159520). Also: nearly all actives have a fitted effect of over 50% in size. Also: potency is read from the fitted curve at half-maximal effect. Put shortly: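 Tet-on ROR gamma CHO cells (1,000/well) were plated 4 hr, given compounds in DMSO for 2 hr at 37 C, then induced with 1 uM final doxycycline for 16 hr. Viability was read as ATP by CellTiter-Glo luminescence after 30 min.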

The nature of assay [6]: qHTS assay to identify small molecule agonists of the AP-1 signaling pathway - cell viability counter screen (AID 1159525; calls by dose curve; also: nearly all actives have a fitted effect of over 55% in size; also: potency is read from the fitted curve at half-maximal effect). In outline:
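Each titration point was normalised to DMSO and tetra n-octyl ammonium bromide controls. The read was Cell Titer Glo luminescence after 30 min at RT, following 5 h compound exposure of ME-180 AP-1-bla cells at 37 °C.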

Assay [7] is described as follows: qHTS assay to identify small molecule agonists of the RXR signaling pathway - cell viability counter screen (AID 1159529). Also: nearly all actives have a fitted effect of over 50% in size. Also: potency is read from the fitted curve at half-maximal effect. In outline: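 Luminescence from CellTiter-Glo (30 min, RT) measured viability in the same wells as the beta-lactamase reporter readout. Cells: GeneBLAzer RXR-alpha HEK 293T, 2% charcoal-stripped FBS. Compound exposure 16 hr, 37 C.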
Assay [8] is described as follows: qHTS assay to identify small molecule antagonists of the retinoid acid receptor (RAR) signaling pathway - cell viability counter screen (AID 1159551). Also: nearly all actives have a fitted effect of over 35% in size. Also: potency is read from the fitted curve at half-maximal effect. In outline:
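Viability of C3RL4 cells is quantified from ATP by luminescence after 6 h treatment at 37 C with compounds and 1 uM retinol.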

A short description of assay [9]: qHTS assay to identify small molecule antagonists of the retinoic acid receptor (RAR) signaling pathway (AID 1159552; also: nearly all actives have a fitted effect of over 50% in size; also: potency is read from the fitted curve at half-maximal effect). In outline: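 Luminescence from a RARE luciferase reporter in C3RL4 cells served as read-out. Cells received compounds together with 1 uM final retinol and incubated 6 hr at 37 C before detection reagent was added for 30 min at room temperature.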

The nature of assay [10]: qHTS assay to identify small molecule agonists of the estrogen related receptor (ERR) signaling pathway (AID 1224820). Put shortly:
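Luminescence readout (One-Glo, 30 min RT) from NTP-supplied ERR cell line exposed to compounds for 18 h at 37 C. Cells seeded 2,000 per well and pre-incubated 6 h before pin-tool compound transfer.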

Assay [11] relates to estrogen-related receptor alpha (ERRalpha) with PGC-1alpha coactivator, human. In words: qHTS assay to identify small molecule antagonists of the estrogen related receptor signaling pathway with the pleiotropic PPARgamma coactivator (PGC) (AID 1224821; calls by dose curve). Put shortly: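 PGC/ERR reporter cells; 6 h pre-incubation 37 C/5% CO2; pin-tool compound in DMSO, 18 h 37 C; One-Glo added, 30 min RT; luminescence read. qHTS antagonist mode.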

Assay [12] is described as follows: qHTS assay to identify small molecule agonists of the estrogen related receptor signaling pathway with the pleiotropic PPARgamma coactivator (PGC) (AID 1224823). Put shortly: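 Luminescence readout (One-Glo, 30 min RT) from PGC/ERR cell line treated 18 h at 37 C with pin-tool-delivered DMSO compound solutions; cells plated 6 h before dosing. Quantitative HTS format.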

A short description of assay [13]: qHTS assay to identify small molecule antagonists of the estrogen related receptor (ERR) signaling pathway from Tox21 library - cell viability counter screen (AID 1224834). Also: nearly all actives have a fitted effect of over 30% in size. Also: potency is read from the fitted curve at half-maximal effect. Put shortly: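 In this quantitative HTS format, ERR cells receive compounds in DMSO and are incubated for 17.5 h at 37 C. Live-cell protease activity is then detected with CellTiter-Fluor.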

The target in assay [14] is Luciferin 4-monooxygenase (Photinus pyralis) (UniProt P08659). Description: qHTS assay to identify small molecule inhibitors of firefly luciferase (AID 1224835). Also: nearly all actives have a fitted effect of over 25% in size. Also: potency is read from the fitted curve at half-maximal effect. In outline: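 Quantitative HTS format; KM concentrations of both substrates. Purified P. pyralis FLuc activity quantified from luminescence images.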
The target of assay [15] is Retinoic acid receptor RXR-alpha (Homo sapiens) (UniProt P19793). In words: qHTS assay to identify small molecule agonists of the RXR signaling pathway (AID 1159527; calls by dose curve; also: nearly all actives have a fitted effect of over 35% in size). In outline:
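Agonist mode; 9-cis retinoic acid positive control. HEK 293T UAS-bla reporter cells, 2% charcoal-stripped FBS, 16 hr compound exposure at 37 C/5% CO2. LiveBLAzer B/G FRET substrate 2 hr RT; ex 405, em 460/530 nm.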

In assay [16] the target is Nuclear receptor ROR-gamma (Homo sapiens) (UniProt P51449). In words: qHTS assay to identify small molecule antagonists of the retinoid-related orphan receptor gamma (ROR-gamma) signaling pathway (AID 1159521; also: nearly all actives have a fitted effect of over 50% in size; also: potency is read from the fitted curve at half-maximal effect). Put shortly: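 Luminescence readout (ONE-Glo, 30 min RT) after 16 h doxycycline induction; loss of signal scored as antagonism. CHO cells with TET-inducible RORγ and RORE-LUC reporter; compounds added 2 h before 1 uM final doxycycline.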

Assay [17] is described as follows: qHTS assay to identify small molecule agonists of the AP-1 signaling pathway (AID 1159526; calls by dose curve; also: potency is read from the fitted curve at half-maximal effect).
The nature of assay [18]: qHTS assay to identify small molecule agonists of the retinoic acid receptor (RAR) signaling pathway (AID 1159553). In outline: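 Compounds dissolved in DMSO were pinned onto C3RL4 cells seeded the previous day, and plates were held 6 hr at 37 C. RARE-driven luciferase output was then read by luminescence.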

Structures are written as SMILES. “And” between values parts separate entries of the source, which are not always exact repeats. Equal entries are not always repeated. Results filed as inconclusive are left out. More than one record can exist for a structure, and the calls need not agree. The source made the active and inactive calls. Unless noted, calls follow the shape of the dose curve; as a rule, active = well fitted curve in the direction sought with a large enough effect in the repeat runs; inconclusive = weak or mixed curves; inactive = no such curve, though single readings can be large; an effect the other way counts as inactive or inconclusive.

Sequence of Luciferin 4-monooxygenase (Photinus pyralis) (P08659 whole entry, looked up): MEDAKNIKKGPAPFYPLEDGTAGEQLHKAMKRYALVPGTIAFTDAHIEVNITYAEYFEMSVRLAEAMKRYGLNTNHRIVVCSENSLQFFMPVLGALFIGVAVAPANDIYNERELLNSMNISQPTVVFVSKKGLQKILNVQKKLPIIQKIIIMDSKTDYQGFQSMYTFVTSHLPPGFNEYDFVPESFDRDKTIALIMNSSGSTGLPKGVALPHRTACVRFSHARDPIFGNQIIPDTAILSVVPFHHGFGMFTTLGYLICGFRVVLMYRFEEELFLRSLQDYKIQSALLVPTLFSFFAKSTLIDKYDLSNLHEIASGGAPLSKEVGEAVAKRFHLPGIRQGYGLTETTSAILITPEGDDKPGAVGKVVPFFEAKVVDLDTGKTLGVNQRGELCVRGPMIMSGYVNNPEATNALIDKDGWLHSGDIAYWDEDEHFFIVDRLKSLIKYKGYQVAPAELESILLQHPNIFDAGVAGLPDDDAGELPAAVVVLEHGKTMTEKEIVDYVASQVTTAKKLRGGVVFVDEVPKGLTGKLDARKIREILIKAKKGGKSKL
Sequence of Retinoic acid receptor RXR-alpha (Homo sapiens) (P19793 whole entry, looked up): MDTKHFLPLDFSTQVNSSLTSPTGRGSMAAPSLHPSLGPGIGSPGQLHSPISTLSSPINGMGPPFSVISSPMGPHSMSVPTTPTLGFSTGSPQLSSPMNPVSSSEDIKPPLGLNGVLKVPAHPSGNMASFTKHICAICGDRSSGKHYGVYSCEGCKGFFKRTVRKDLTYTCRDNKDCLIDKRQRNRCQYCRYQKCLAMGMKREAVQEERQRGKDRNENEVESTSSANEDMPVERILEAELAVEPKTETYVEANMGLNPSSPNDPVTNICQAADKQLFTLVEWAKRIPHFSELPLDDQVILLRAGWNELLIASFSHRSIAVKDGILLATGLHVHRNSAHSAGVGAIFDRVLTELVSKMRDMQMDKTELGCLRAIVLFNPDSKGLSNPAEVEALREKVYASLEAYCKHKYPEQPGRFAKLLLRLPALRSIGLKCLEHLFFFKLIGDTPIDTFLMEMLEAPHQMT

Take `Cc1ccc(-c2cc(C(F)(F)F)nn2-c2ccc(S(N)(=O)=O)cc2)cc1`: the Potency result in assay [1], in assay [3], in assay [4], in [11] and in [14] was “inactive” in each case. Moreover, the Potency was 48.8 µM (active) in [2]; 60.9 µM (active) and 54.5 µM (active) in [5]; 48.8 µM (active) and 54.9 µM (active) in [6]; 48.8 µM (active) and 21.9 µM (active) in assay [7]; 60.9 µM (active) and inactive in assay [8]; 43.1 µM (active) and 27.3 µM (active) and 29.8 µM (active) in [9]. The Potency in assay [13] was 48.4 µM (active) and 61.1 µM (active). The outcome in [10] and in assay [12] was inactive.

Regarding `CC(COc1ccccc1)N(CCCl)Cc1ccccc1` (configuration not stated), the Potency entry in assay [2], in [3], in assay [4], in assay [6], in assay [15] and in assay [7] was “inactive” throughout. The Potency result in assay [8] and in assay [13] was “inactive” each time. For the same molecule, the Potency in assay [5] is 49.1 µM (active) and 54.5 µM (active) and 29.8 µM (active).

On to `Clc1ccc2c(c1)C(N1CCNCC1)=Nc1ccccc1O2`, for which the Potency in assay [2] is 49 µM (active) and inactive. Also, the Potency entry in [3], in [4], in assay [16], in assay [6], in [15] and in assay [7] was “inactive” in each case. The Potency result in assay [8] and in assay [13] was “inactive” each time.

Consider `COc1ccc(CCN2CCC(Nc3nc4ccccc4n3Cc3ccc(F)cc3)CC2)cc1`, for which the Potency is 6.3 µM (active) and 23.9 µM (active) in [2]; 17.8 µM (active) in assay [3]; 31.6 µM (active) in assay [4]; 9.9 µM (active) and 11.9 µM (active) in assay [16]; 35.4 µM (active) and inactive in assay [6]; 8.9 µM (active) and 21.3 µM (active) in assay [7]. The Potency in [8] was 44.2 µM (active); in [9] it was 2.11 µM (active); in assay [13] it was 22.2 µM (active) and 26.6 µM (active). The Potency entry in assay [17] is “inactive”.

Turning to `BrC1CCC(Br)C(Br)CCC(Br)C(Br)CCC1Br` (configuration not stated), the Potency was 18.5 µM (active) in assay [1]; 16.5 µM (active) in assay [2]; 43.1 µM (active) in assay [5]; 15.4 µM (active) and 18.5 µM (active) in assay [7]; 48.4 µM (active) in [13]. Moreover, the Potency entry in assay [3], in assay [4], in assay [6], in assay [15] and in [8] was “inactive” each time.

On to `C=CC(=O)OCCCCCCOC(=O)C=C`, for which the Potency in assay [1] is 44.2 µM (active) and inactive; in assay [9], 13.9 µM (active) and 21.7 µM (active); in assay [13], 54.5 µM (active). Moreover, the Potency result in assay [2], in assay [3], in assay [4], in assay [5], in assay [6] and in [7] was “inactive” each time. The Potency entry in assay [18] and in assay [14] was “inactive” in each case.

Take `CCCCCC(=O)O[C@]1(C(C)=O)CC[C@H]2[C@@H]3CCC4=CC(=O)CC[C@]4(C)[C@H]3CC[C@@]21C`: the Potency in assay [2] was 43.4 µM (active) and 23.9 µM (active); in assay [5], 60.7 µM (active); in assay [7] it was 19.4 µM (active) and 23.9 µM (active); in [13], 48.2 µM (active) and 29.8 µM (active). Also, the Potency result in assay [3], in assay [4], in assay [6], in assay [17], in assay [8] and in assay [14] was “inactive” each time.

For `CCN(CC)CCOc1ccc(/C(=C(\Cl)c2ccccc2)c2ccccc2)cc1`, the Potency in [1] is 19.9 µM (active) and 26.6 µM (active); in assay [2], 22.3 µM (active) and 21.3 µM (active); in assay [3] it was 44.6 µM (active) and 23.9 µM (active); in [5], 31.3 µM (active); in [16], 19.7 µM (active) and 26.6 µM (active); in [6], 17.7 µM (active). Further, the Potency in assay [7] was 15.8 µM (active) and 10.7 µM (active); in [8], 49.6 µM (active); in assay [9], 24.8 µM (active); in [13], 55.6 µM (active) and 26.6 µM (active).

Turning to `c1ccc2c(c1)-c1cccc3c1c-2cc1ccccc13`, the Potency entry in assay [2], in assay [3], in [4], in assay [8], in assay [9] and in assay [13] was “inactive” in each case. The Potency in [5] is 53.2 µM (active); in assay [17], 17 µM (active) and 38.9 µM (active); in assay [14], 7.1 µM (active).

The values above are taken from PubChem BioAssay (Tox21).
